Measurements as given in PubChem BioAssay (NCI).
Compounds without any hit were thinned out: in the full panel of roughly 83,000, 20% have a hit.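 For each line, cells grew in 96-well plates with the test compound present at a single concentration for 48 hours.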 Unmarked numbers belong to inactive results. Activity calls are given as the source filed them. How the source made its calls: active means growth percent below 10; inactive means the rest.

Key:
Experiment in all cases: NCI-60 one-dose screen, 48 h (100 = growth as untreated, 0 = no growth, -100 = all killed)
Conditions in all cases: 10 µM unless noted
T-47D breast = tested on: T-47D breast
BT-549 breast = tested on: BT-549 breast
SW-620 colon = tested on: SW-620 colon
MCF7 breast = tested on: MCF7 breast
HCT-116 colon = tested on: HCT-116 colon
HCC-2998 colon = tested on: HCC-2998 colon
KM12 colon = tested on: KM12 colon
MDA-MB-435 melanoma = tested on: MDA-MB-435 melanoma

| SMILES | growth (T-47D breast) | growth (BT-549 breast) | growth (SW-620 colon) | growth (MCF7 breast) | growth (HCT-116 colon) | growth (HCC-2998 colon) | growth (KM12 colon) | growth (MDA-MB-435 melanoma) |
| --- | --- | --- | --- | --- | --- | --- | --- | --- |
| COC(=O)CCC1=C(C)C2=NC1=CC1=NC(=CC3=NC(=Cc4[nH]c(/c(=C(/C)O)c4C)=C2)C(C(C)=O)=C3C)C(C)=C1CCC(=O)OC | 82.9% | 100% | 103% | 98.2% | 102% | 104% | 104% |  |
| COc1ccc2c(c1)O/C(=C\c1cccc(OCC(=O)Nc3nc(C)c(C)s3)c1)C2=O | 75.7% | -81.9% (active) | -39% (active) | 93.8% |  |  | 1.92% (active) | 80% |
| COc1ccc(C(=NN=C(N)N)c2ccc(OC)cc2)cc1 | 8.87% (active) | 30.6% | 25.3% | 5.47% (active) |  |  | 21.2% | -35.2% (active) |
| C=C(C)[C@@H]1CC[C@]2(C(=O)NC3CCCCC3)CC[C@]3(C)[C@H](CC[C@@H]4[C@@]5(C)CCCNC(C)(C)[C@@H]5CC[C@]43C)[C@@H]12 | -32.8% (active) | 85.4% | -76.1% (active) | 16.5% | -13.8% (active) | -16% (active) | 16.7% |  |
| COc1ccc(N=C(c2ccccc2)C2C(=O)c3ccccc3C2=O)cc1 | 78% | 74.3% | 71.4% | 84.6% | 81.2% | 112% | 100% |  |
| CC1CC(C(C)(C)C)C(=O)C(C(C)(C)C)C1 (stereo not drawn) | 111% | 110% | 101% | 108% | 108% | 111% | 108% |  |
| Cc1cc(NCc2cc(Nc3ccnc4cc(Cl)ccc34)ccc2F)nc(Cl)n1 | 28% | 54.6% | 57% | 30% |  | 63.2% | 64.7% | 37% |
| C=C(C)[C@@H]1CC[C@]2(C(=O)NC3CCCCC3)CC[C@]3(C)[C@H](CC[C@@H]4[C@@]5(C)CCC(=O)C(C)(C)[C@@H]5CC[C@]43C)[C@@H]12 | 83.3% | 92.8% | 93.6% | 85.1% | 76.3% | 107% | 96% |  |
| COc1ccc2occ(C3=C(c4c[nH]c5ccccc45)C(=O)N(O)C3=O)c2c1 | 76.1% | 84.2% | 89.2% | 82.5% | 90.7% | 112% | 91.1% |  |
| COc1cc(N=Nc2cc(Cc3ccc(N(C)C)cc3)c(N)cc2N(C)C)c2ncccc2c1 | -12.1% (active) | 29.6% | -33.7% (active) | -1.6% (active) |  | 26.1% | -11.4% (active) | 18.7% |
| Cc1cc(C(=O)c2ccccc2)c(C)c2c1[nH]c1ccc(Cl)cc12 | 63.5% | 5.82% (active) | 26.3% | 13.1% |  | 21.8% | 0.781% (active) | -25.4% (active) |
| Oc1c(CN2CCCC2)cc(COCc2ccc(Br)cc2)c2cccnc12 | -7.63% (active) | 14.9% | 5.64% (active) | 11.7% | 1.8% (active) | 21.5% | 20.6% |  |
| N/C(=N\c1nc2ccccc2s1)NC(=O)Nc1cccc(Cl)c1 | 42.6% | 42.8% | 31.9% | 21.2% | 16% | 73% | 22.9% |  |
| COc1ccc(NC(=O)CSc2nc(C)c(C(C)=O)n2-c2ccc(Cl)cc2)cc1 | 80.5% | 80.4% | 96.1% | 92.9% |  | 90.3% | 95.5% |  |
| NC(=N\N=C/c1ccccc1[N+](=O)[O-])/C(N)=N\N=C/c1ccccc1[N+](=O)[O-] | 104% | 116% | 105% | 105% |  | 108% | 104% |  |
| COc1ccc(C(=O)Nn2c(NCC(=O)N3c4ccccc4Sc4ccccc43)nnc2-c2ccc(O)cc2)cc1 | 106% | 96.5% | 104% | 111% | 101% |  | 109% |  |
| N#Cc1nc(C#N)c(Sc2ccccc2)c(Sc2ccccc2)c1Sc1ccccc1 | -71.7% (active) |  | -67.2% (active) | -72.1% (active) | -30.7% (active) | -85.4% (active) | -85.2% (active) | -14.2% (active) |
| CC1=NOC(=O)/C1=C\c1ccc(O)cc1 | 104% | 107% | 102% | 94.6% | 103% | 109% | 101% |  |
| O=C(CCCCCCSc1nc(-c2ccccc2)cc(-c2ccc(Cl)cc2)n1)NO | -13.7% (active) |  | 11.9% | 15.9% | 6.79% (active) | 51.8% | 31.4% | 19.4% |
| CN(C)CCC=C1c2ccccc2C(C)(C)c2ccccc21 | 81% | 94.5% | 86% | 81.2% |  | 10.4% | 76.9% |  |
| CCOC(=O)c1c(-c2ccc(Cl)cc2)c(C#N)c(=O)n(-c2ccccc2CC)c1N | 84.1% | 123% | 99.9% | 90.7% | 91.3% | 66.4% | 79.1% |  |
| CCOC(CN=Cc1cc(C)c2[nH]c3ccccc3c2c1C)OCC | 94.4% | 83.2% | 99.1% | 88.9% | 94.4% | 113% | 106% |  |
| C[n+]1cc2cc(C(N)=O)[nH]c3c(=N)c(Cl)c(N)c1c23 | 48.3% | 78.9% | 30.8% | 35.8% | 6.54% (active) | 65.5% | 74.5% |  |
| O=c1cc(-c2ccc(Cl)cc2)[nH]c2ccccc12 | 87.2% | 101% | 56.9% | 49.9% | 73.2% | 76.7% | 43.7% |  |
| COc1ccc(NC(=O)CSc2nnc(-c3cc(-c4ccccc4)nc4ccccc34)n2-c2ccccc2)cc1 | 78.4% |  | 101% | 89.1% | 92.6% | 107% | 98.1% | 99.2% |

| SMILES | growth (T-47D breast) | growth (BT-549 breast) | growth (SW-620 colon) | growth (MCF7 breast) | growth (HCT-116 colon) | growth (HCC-2998 colon) | growth (KM12 colon) | growth (MDA-MB-435 melanoma) |
| --- | --- | --- | --- | --- | --- | --- | --- | --- |
| COc1ccc(C(=O)/C=C/c2c(C(F)(F)F)nc3sccn23)cc1OC | -16.9% (active) | 11.3% | 10.4% | 7.83% (active) | 6.66% (active) | 31.4% | 11.2% |  |
| Nc1ccc2c(c1)c(N)nn2C(=O)Nc1ccc(Cc2ccccc2)cc1 | 60.4% | 86.4% | 93.4% | 64.3% |  | 36.9% | 65.3% |  |
| CS(=O)(=O)c1ccc(Nc2nc(N[C@H]3CCCC[C@H]3N)nc3cc[nH]c(=O)c23)cc1 | -3.45% (active) |  | 6.42% (active) | 5.47% (active) | -2.19% (active) | -13.1% (active) | 0.908% (active) | -4.07% (active) |
| O=S(=O)(O)c1ccc(N/N=C/c2ccccc2Cl)cc1 | 106% |  | 108% | 99.2% | 104% |  | 116% | 102% |
| CCn1c(C)nc2cc(C(N)=O)ccc21 | 113% | 111% | 100% | 91.5% | 94.6% | 96.9% | 107% |  |
| N/C(=N/N=C/c1ccccc1)N/N=C\c1ccccc1 | 37.6% |  | 33.5% | 31.6% | 35.9% |  | 35% | -3.26% (active) |
| N#C/C(=C\c1ccc(-c2ccccc2F)o1)c1nc(-c2ccco2)cs1 | 14.5% |  | 96.1% | 37.7% | 93% | 67.8% | 63.9% | 101% |
| Cc1cc(Cl)ccc1Nc1nc(C(F)(F)F)ccc1C(=O)N/N=C/c1ccc(N(C)C)cc1 | 37% | 34.9% | 15.9% | 10.1% | 19.4% | -37.3% (active) | 26.9% |  |
| CC1(C)CC(=O)CC2(C1)N=C(N)Nc1nc3ccccc3n12 (stereo not drawn) | 106% |  | 109% | 89.4% | 96.8% |  | 108% | 104% |
| COc1ccc(Cl)cc1NC(=O)C(Br)C(Br)C(=O)O (stereo not drawn) | 19.9% |  | 8.71% (active) | 23.8% | 8.19% (active) | 38.6% | 83.2% | 34.2% |
| COc1ccc(-c2[nH]c(=S)n(C(CC3(C)NCC(=O)N3n3c(-c4ccccc4)cc(C)nc3=S)c3ccc(OC)cc3)c(=O)c2Br)cc1 (stereo not drawn) | 22.8% |  | 37.2% | 16.5% | 21.8% | 61.2% | 37% | 57.4% |
| Clc1cc(Cl)cc(Nc2ccc3cc(OCCCN4CCOCC4)ccc3n2)c1 | 32% | 88.5% | -8.79% (active) | 8.56% (active) |  | -17.6% (active) | 8.59% (active) |  |
| CCN(CC)S(=O)(=O)c1cccc(-c2ccc3c(NC(=O)C4CC4)n[nH]c3c2)c1 |  | 1.05% [6.25 µM] (active) | 26.1% [6.25 µM] | 6.78% [6.25 µM] (active) | 11.9% [6.25 µM] | 43.9% [6.25 µM] | 12.6% [6.25 µM] | 7.53% [6.25 µM] (active) |
| COc1ccccc1N1C(=O)/C(=C/C2=Cc3ccccc3OC2)SC1=S | 89.7% |  | 95.4% | 95.5% | 84.9% | 102% | 99.6% | 97.8% |
| COC(=O)c1c2c(c(C)[n+]([O-])c1C)C(=O)C(NCc1ccc(F)c(Cl)c1)=CC2=O | -5.44% (active) | 43.7% | 5.47% (active) | -32.8% (active) | 0.429% (active) | 13.3% | 11.5% |  |
| c1csc(-c2c3ccc(=[N+]4CCCCC4)cc-3oc3cc(N4CCCCC4)ccc23)c1 | -60.7% (active) |  | -76% (active) | -57.2% (active) | -97.1% (active) | -94.2% (active) | -92.9% (active) | -46.5% (active) |
| Cc1ccc2nc(C)c(-c3nnc(SCc4ccc(C#N)cc4)o3)n2c1 | 89.3% | 85.8% | 105% | 77.8% | 91.8% | 108% | 106% |  |
| CC(C)C(=O)Nc1n[nH]c2cc(-c3cccc(NS(=O)(=O)C4CC4)c3)ccc12 |  | 42.3% | 74.5% | 33.2% | 52.5% | 83.4% | 61.3% | 12.9% |
| COc1ccc(NC(=O)CSc2nnc(-c3cc(-c4ccc(S(N)(=O)=O)cc4)nc4ccccc34)n2-c2ccccc2)cc1 | 58.2% |  | 97.6% | 78.8% | 73.9% | 101% | 92.7% | 92.2% |
| NS(=O)(=O)c1ccc(-n2nc(C(=O)N/N=C\c3ccc(F)cc3)cc2-c2ccc(Cl)cc2)cc1 | 79.5% |  | 95.8% | 81.3% | 98% | 98% | 96.9% | 94.3% |
| CCN1C(=O)N(CC)C2Nn3c(s/c(=C4\C(=O)N(C)c5ccccc54)c3=O)=NC21 (stereo not drawn) | 27.5% | 53.9% | 26.3% | 13.5% | 11.1% | 88.6% | 29.8% |  |
| O=C1Nc2ccccc2/C1=C/c1cn(C(=O)c2ccc(Cl)cc2)c2ccccc12 |  | 96.4% | 102% | 59.1% | 91.6% |  | 40.9% | 110% |
| O=c1oc2ccccc2c(Cl)c1Cl | 43.1% |  | 48.9% | 34% | 32.5% | 93.1% | 83.6% | 52% |
| O=C(CSc1nccc(Nc2ccc(S(=O)(=O)Nc3nccs3)cc2)n1)c1ccc(F)cc1 | 84% |  | 99.6% | 96.9% | 95.9% | 107% | 106% | 104% |
| Cc1ccc(S(=O)(=O)n2cc(CNc3ccc(N4CCOCC4=O)cc3)c3ccccc32)cc1 | 56.9% |  | 78.7% | 61.9% | 76.8% | 97.8% | 96.7% | 97% |
